A short description of the first assay: differential killing of epithelial or mesenchymal cells, primary screen, imaging, PC-3E GFP, TEM4-18 mCherry, co-culture (AID 1345086).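 Further: cells exposed to compound for 72 h before imaging.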 The note with it: imaging cell counts, measured here: epithelial PC-3E GFP cell survival, at 1 µM.
`COc1cc(N)c(Cl)cc1C(=O)NC1CCN(CCCOc2ccc(F)cc2)CC1OC` (configuration not stated) had a normalised cell number of 0.93.

Turning to `O=C(OOC(=O)c1ccccc1)c1ccccc1`, the normalised cell number was found to be 1.11.

Regarding `C[C@@]12C(=O)OC(=O)[C@]1(C)C1CCC2O1`, the normalised cell number is 1.02.

For the molecule `C[N+](C)(C)CCCCCCCCCC[N+](C)(C)C`, the normalised cell number was 1.13.

`CC[C@@H](CO)NCCN[C@@H](CC)CO`: the normalised cell number amounted to 0.99.

As to `Cc1ncc(CSSCc2cnc(C)c(O)c2CO)c(CO)c1O`, the normalised cell number came out at 1.03.

Molecule `O=C(O)CN(CC(=O)O)Cc1cc2c(-c3ccccc3C(=O)O)c3cc(CN(CC(=O)O)CC(=O)O)c(=O)cc-3oc2cc1O` returned a normalised cell number of 1.53.

Molecule `CC1=C(C/C=C(\C)CCC[C@H](C)CCC[C@H](C)CCCC(C)C)C(=O)c2ccccc2C1=O` returned a normalised cell number of 0.92.

Regarding `OCCc1ccccc1`, the normalised cell number worked out at 1.02.

For `O=C1c2ccccc2C(=O)C1c1ccc(Br)cc1`, the normalised cell number came to 0.94.

Molecule `CCOC(=O)c1ccc(O)cc1` displayed a normalised cell number of 1.05.

`O=C(CCCl)NCc1ccccc1` displayed a normalised cell number of 1.13.

For the molecule `CC1(C)[C@@H]2CC[C@@]1(C)C(=O)C2`, the normalised cell number was found to be 1.25.

Regarding `Cc1cc(C(C#N)c2ccc(Cl)cc2)c(Cl)cc1NC(=O)c1cc(I)cc(I)c1O` (configuration not stated), the normalised cell number amounted to 1.27.

With `CC(C)CCCC(C)N` (configuration not stated), the normalised cell number was found to be 0.96.

With `NCCNCCNCCN`, the normalised cell number amounted to 1.02.

`CC(O)Cn1cnc2c1c(=O)n(C)c(=O)n2C` (configuration not stated) had a normalised cell number of 1.09.

Take `CC(=O)NCc1c(I)c(NC(C)=O)c(I)c(C(=O)O)c1I`: the normalised cell number was determined as 1.02.

`O=S(=O)(O)CCCS(=O)(=O)O` registered a normalised cell number of 1.27.

The molecule `CNCc1ccccc1` displayed a normalised cell number of 1.18.

For `CCN(CC)CCOc1ccc2c(c1)C(=O)c1cc(OCCN(CC)CC)ccc1-2`, the normalised cell number was 0.79.

`CN(C)CCCOc1nn(Cc2ccccc2)c2ccccc12` returned a normalised cell number of 1.01.

For `CCCCCCCCCCOc1cc2c(=O)c(C(=O)OCC)c[nH]c2cc1OCC`, the normalised cell number amounted to 0.98.

Molecule `NC(=O)c1cc[n+](CC2=C(C(=O)[O-])N3C(=O)[C@@H](NC(=O)Cc4cccs4)[C@H]3SC2)cc1` displayed a normalised cell number of 1.26.

Molecule `Cc1c(F)c(N2CCNC(C)C2)cc2c1c(=O)c(C(=O)O)cn2C1CC1` (configuration not stated) displayed a normalised cell number of 1.13.

`Cc1cc2nc3ccc(=[N+](C)C)cc-3sc2cc1N` showed a normalised cell number of 0.17.

With `NC(=O)C1(N2CCCCC2)CCN(CCCC(=O)c2ccc(F)cc2)CC1`, the normalised cell number amounted to 1.16.

With `CC(=O)NC(Cc1ccccc1)C(=O)O` (configuration not stated), the normalised cell number was determined as 1.11.

The molecule `O=C(Nc1ccc(C(=O)O)c(O)c1)c1ccccc1` returned a normalised cell number of 0.89.

As for `CC(C)=CCC/C(C)=C/CO`, the normalised cell number was 1.13.

The molecule `O=C1OC2(c3ccc(O)cc3Oc3cc(O)ccc32)c2ccccc21` showed a normalised cell number of 1.11.

With `COc1cc(C(=O)NCCCCCC(=O)O)cc(OC)c1OC`, the normalised cell number is 0.95.

For the molecule `OC1C(O)C(O)C(O)C(O)C1O` (configuration not stated), the normalised cell number is 0.97.

As to `CC(O)(P(=O)(O)O)P(=O)(O)O`, the normalised cell number was 1.05.

Molecule `CC(=O)OCC(=O)[C@@]1(O)CCC2C3CCC4=CC(=O)CC[C@]4(C)C3[C@@H](O)C[C@@]21C` (some centres not stated) had a normalised cell number of 1.24.

`NC(=O)CCCCC1CCSS1` (configuration not stated) registered a normalised cell number of 0.81.

Staying with this assay, now noted: imaging cell counts, measured here: mesenchymal TEM4-18 mCherry cell survival, at 1 µM.
Consider `COc1cc(N)c(Cl)cc1C(=O)NC1CCN(CCCOc2ccc(F)cc2)CC1OC` (configuration not stated), for which the normalised cell number was found to be 0.88.

Molecule `O=C(OOC(=O)c1ccccc1)c1ccccc1` showed a normalised cell number of 1.15.

`C[C@@]12C(=O)OC(=O)[C@]1(C)C1CCC2O1`: the normalised cell number is 1.01.

For `C[N+](C)(C)CCCCCCCCCC[N+](C)(C)C`, the normalised cell number was 0.99.

`CC[C@@H](CO)NCCN[C@@H](CC)CO`: the normalised cell number is 0.97.

For `Cc1ncc(CSSCc2cnc(C)c(O)c2CO)c(CO)c1O`, the normalised cell number was found to be 0.92.

`O=C(O)CN(CC(=O)O)Cc1cc2c(-c3ccccc3C(=O)O)c3cc(CN(CC(=O)O)CC(=O)O)c(=O)cc-3oc2cc1O` displayed a normalised cell number of 1.49.

Take `CC1=C(C/C=C(\C)CCC[C@H](C)CCC[C@H](C)CCCC(C)C)C(=O)c2ccccc2C1=O`: the normalised cell number came out at 1.01.

The molecule `OCCc1ccccc1` displayed a normalised cell number of 1.

For `O=C1c2ccccc2C(=O)C1c1ccc(Br)cc1`, the normalised cell number stood at 0.85.

Turning to `CCOC(=O)c1ccc(O)cc1`, the normalised cell number came out at 0.86.

Molecule `O=C(CCCl)NCc1ccccc1` displayed a normalised cell number of 1.07.

`CC1(C)[C@@H]2CC[C@@]1(C)C(=O)C2` gave a normalised cell number of 1.05.

Molecule `Cc1cc(C(C#N)c2ccc(Cl)cc2)c(Cl)cc1NC(=O)c1cc(I)cc(I)c1O` (configuration not stated) showed a normalised cell number of 1.02.

`CC(C)CCCC(C)N` (configuration not stated) came in with a normalised cell number of 1.1.

Turning to `NCCNCCNCCN`, the normalised cell number stood at 0.88.

`CC(O)Cn1cnc2c1c(=O)n(C)c(=O)n2C` (configuration not stated): the normalised cell number came out at 1.04.

The molecule `CC(=O)NCc1c(I)c(NC(C)=O)c(I)c(C(=O)O)c1I` returned a normalised cell number of 1.27.

In turn, `O=S(=O)(O)CCCS(=O)(=O)O` came in with a normalised cell number of 0.94.

For `CNCc1ccccc1`, the normalised cell number turned out to be 1.06.

The molecule `CCN(CC)CCOc1ccc2c(c1)C(=O)c1cc(OCCN(CC)CC)ccc1-2` came in with a normalised cell number of 0.93.

`CN(C)CCCOc1nn(Cc2ccccc2)c2ccccc12` gave a normalised cell number of 0.89.

As to `CCCCCCCCCCOc1cc2c(=O)c(C(=O)OCC)c[nH]c2cc1OCC`, the normalised cell number is 0.98.

`NC(=O)c1cc[n+](CC2=C(C(=O)[O-])N3C(=O)[C@@H](NC(=O)Cc4cccs4)[C@H]3SC2)cc1` yielded a normalised cell number of 0.94.

As for `Cc1c(F)c(N2CCNC(C)C2)cc2c1c(=O)c(C(=O)O)cn2C1CC1` (configuration not stated), the normalised cell number is 1.12.

`Cc1cc2nc3ccc(=[N+](C)C)cc-3sc2cc1N` had a normalised cell number of 0.28.

Take `NC(=O)C1(N2CCCCC2)CCN(CCCC(=O)c2ccc(F)cc2)CC1`: the normalised cell number is 1.02.

`CC(=O)NC(Cc1ccccc1)C(=O)O` (configuration not stated) came in with a normalised cell number of 1.01.

As to `O=C(Nc1ccc(C(=O)O)c(O)c1)c1ccccc1`, the normalised cell number was 0.92.

Turning to `CC(C)=CCC/C(C)=C/CO`, the normalised cell number amounted to 1.03.

Molecule `O=C1OC2(c3ccc(O)cc3Oc3cc(O)ccc32)c2ccccc21` had a normalised cell number of 1.6.

With `COc1cc(C(=O)NCCCCCC(=O)O)cc(OC)c1OC`, the normalised cell number was determined as 0.86.

As to `OC1C(O)C(O)C(O)C(O)C1O` (configuration not stated), the normalised cell number came out at 1.13.

As for `CC(O)(P(=O)(O)O)P(=O)(O)O`, the normalised cell number stood at 1.

Molecule `CC(=O)OCC(=O)[C@@]1(O)CCC2C3CCC4=CC(=O)CC[C@]4(C)C3[C@@H](O)C[C@@]21C` (some centres not stated) registered a normalised cell number of 1.44.

Take `NC(=O)CCCCC1CCSS1` (configuration not stated): the normalised cell number is 0.82.

The values above are taken from PubChem BioAssay.
